Bioassay records: PubChem, National Center for Advancing Translational Sciences (NCATS)
Shiga toxin inh – inhibitors of Shiga toxin in Vero cells. Vero cells, Shiga toxin protein synthesis inhibition reporter. inhibition, % at 38.7 µM. 290,000 compounds, 9.2% hits; in the data active means inhibition mostly above about 28%, no sharp cut-off; inactive means mostly below about 43%; further: 0% is about no effect
AmpC detergent – blocks E. coli AmpC beta-lactamase in detergent assay; Potency, µM (series often up to 114 µM), inactives show at the highest dose activity change, negative = inhibition, actives largely listed as inhibitors; P00811; 370,000 compounds, 0.041% hits; AID 485294; AmpC hydrolysis of nitrocefin, absorbance 480 nm, 0.01% Triton;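 further: potency means the concentration at half of the fitted maximal effect; 0% = no-compound wells and -100% = no-enzyme wells; nearly all actives have a fitted effect of over 25% in size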
Target sequence (P00811 whole entry, looked up): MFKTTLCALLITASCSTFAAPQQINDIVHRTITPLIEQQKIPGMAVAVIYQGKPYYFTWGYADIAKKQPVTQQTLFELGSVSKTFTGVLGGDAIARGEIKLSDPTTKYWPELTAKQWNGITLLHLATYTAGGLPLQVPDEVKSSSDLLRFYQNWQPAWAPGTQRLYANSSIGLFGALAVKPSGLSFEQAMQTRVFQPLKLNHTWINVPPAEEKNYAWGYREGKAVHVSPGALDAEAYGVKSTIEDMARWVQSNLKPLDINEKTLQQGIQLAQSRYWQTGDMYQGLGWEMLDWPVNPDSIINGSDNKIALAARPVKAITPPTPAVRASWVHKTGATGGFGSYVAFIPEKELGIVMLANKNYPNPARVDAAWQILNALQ
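20 mM phosphate pH 7.0 + 0.01% (detergent screen) or 0.0001% Triton X-100; 5.3 nM AmpC reagent; cpd preinc 15 min RT; nitrocefin (800 uM stock) to start; A480 q20 s × 4 min; Activity was normalised to no-enzyme and no-compound control wells.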
CHX counter – counter-screen for Shiga toxin inhibitors: cycloheximide protein synthesis inhibition | cell reporter, cycloheximide protein synthesis inhibition counterscreen | max response, % | 300,000 compounds, 12% hits | AID 2314; in the data active means max response mostly above about 13%, no sharp cut-off; inactive means mostly below about 14%; further: read at 38.3 µM for the half of the compounds with a filed dose; 0% is about no effect
AMA1-RON2 inh – disrupts binding of P. falciparum AMA1 to RON2; AlphaScreen AMA1-biotinylated RON2 peptide binding; 360,000 compounds, 0.2% hits; Potency, µM (titrated, usually from 58.2 µM), for inactives: at the top dose activity change, negative = inhibition, most hits filed as inhibitors;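 further: potency means the concentration at half of the fitted maximal effect; 0% = vehicle wells and -100% = peptide control; nearly all actives have a fitted effect of over 45% in size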
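AMA1 (3D7) with his tag at 25 nM final met compounds first, then biotinylated RON2 peptide at 25 nM; detection used donor plus acceptor beads, 10 µg/mL apiece, read by AlphaScreen after 30 min at room temperature.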
SARS PLP yeast – inhibitors of SARS-CoV papain-like protease in yeast. 330,000 compounds, 0.19% hits. Potency, µM (top dose mostly 32.9 µM), for the others: at the highest dose activity, positive = growth rescue, usual class: activators. S. cerevisiae expressing SARS-CoV PLpro, growth rescue; calls by dose curve; further: potency means the concentration at half of the fitted maximal effect; 0% is about no effect; nearly all actives have a fitted effect of over 55% in size
AmpC no deterg – inhibitors of E. coli AmpC beta-lactamase without detergent | P00811 | 330,000 compounds, 0.52% hits | Potency, µM (series often up to 57.1 µM), for the others: at the highest dose activity change, negative = inhibition, usual class: inhibitors | AID 485341 | AmpC nitrocefin hydrolysis, absorbance 480 nm, 0.0001% Triton;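 further: potency means the concentration at half of the fitted maximal effect; plate controls were no compound for no effect and no enzyme for full effect; nearly all actives have a fitted effect of over 20% in size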
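20 mM phosphate pH 7.0 + 0.01% (detergent screen) or 0.0001% Triton X-100; 5.3 nM AmpC reagent; cpd preinc 15 min RT; nitrocefin (800 uM stock) to start; A480 q20 s × 4 min; Activity was normalised to no-enzyme and no-compound control wells.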
Numbers without * were called inactive; ? = inconclusive; · = no result shown; [ ] = remark or other dose. The full list was thinned out, with hits kept by preference. Unless noted, the call rests on the fitted dose curve; in most records, active means well fitted curve in the direction sought with a large enough effect; inconclusive means small, poorly fitted or top-dose-only effect, or another doubt; inactive means no such curve, though single readings can be large; an effect the other way counts as inactive or inconclusive.

SMILES | Shiga toxin inh | AmpC detergent | CHX counter | AMA1-RON2 inh | SARS PLP yeast | AmpC no deterg
COCCNC(=S)N/N=C(\C)c1cc2ccccc2o1 | 25.2* | -0.1% | 8.9 | 26.0%[11.6 µM] | ? | -10.1%
Cn1c(-c2ccccc2)cnc1NCc1cc2c(cc1[N+](=O)[O-])OCO2 | 60.0* | -10.8% | 53.0* | -5.1% | 1.5% | -21.9%
Cc1ccc(S(=O)(=O)N(C)c2ccc(OC(=O)c3cccs3)cc2)cc1 | · | · | · | -11.6% | 1.3% | -6.6%
CCOC(=O)C1(Cc2cccc(OC)c2)CCN(Cc2ccc(OC)c(OC)c2)CC1 | -5.5 | -8.3% | 16.7 | 11.6% | -0.8% | 87.8%
COc1ccc2c(c1)O[C@@H](c1cccc(C(F)(F)F)c1)[C@H](O)C2=O | 3.0 | ? | 0.9 | · | -7.4% | 0.0%
CC(=O)Nc1cccc(NC(=O)c2cc(-c3cccnc3)nc3ccc(Cl)cc23)c1 | -2.5 | 1.7% | -2.0 | 5.0% | 0.8% | 87.1%
Cc1cc(C)cc(NC(=O)C2CCC(CNC(=O)[C@@H]3Cc4ccccc4CN3)CC2)c1 (some centres undefined) | 2.1 | -9.6% | -4.1 | 36.4% | 10.7% | 100.8%
CSc1nc(NCc2ccccc2)c2c3c(sc2n1)CN(C)CC3 | 53.0* | -2.3% | 19.2* | -5.3% | -8.4% | 94.2%
O=c1c2ccc([N+](=O)[O-])cc2ncn1CCOc1ccccc1 | 54.1* | 3.7% | 20.1* | -1.2% | -0.9% | -6.5%
CCNC(=O)C1CCCN(C(=O)c2ccccc2OC(F)(F)F)CC1 (centres undefined) | · | · | · | -2.0% | · | ·
CN(C(=O)CSc1nnc(C(F)(F)F)n1C)c1c(N)n(Cc2ccccc2)c(=O)[nH]c1=O | · | · | · | 1.5% | · | ·
CN1CCN(Cc2ccc(-c3ccc(Cl)cc3)o2)CC1 | 67.0 | -3.5% | 25.5* | -26.6% | -5.9% | -0.4%
c1ccc(Cn2c(SCc3nc4ccccc4s3)nnc2-c2ccco2)cc1 | 14.2 | -5.5% | 10.4 | ? | -8.9% | -29.9%
Cc1ccc(C2=N/C(=C\N(C)C)C(=O)O2)cc1 | 74.9* | -7.4% | 39.8* | -8.4% | -2.5% | -1.4%
COc1ccccc1CCN1C(=S)NC(C)(C)CC1(C)O (centres undefined) | -11.9 | 5.9% | -4.7 | -8.2% | 8.8% | -20.7%
N#C/C(=C(/O)CN1CCOCC1)c1nc(-c2ccccc2)cs1 | 2.0 | -10.1% | -3.0 | 6.4% | 2.2% | -22.0%
CN(c1ccc(OC(=O)CC2OC(=O)c3ccccc32)cc1)S(=O)(=O)c1ccccc1 (centres undefined) | · | 0.6% | · | 0.6% | -1.1% | -24.3%
O=C(N/N=C/C=C\c1ccccc1[N+](=O)[O-])c1ccco1 | -2.4 | -12.6% | 11.6 | 9.5% | -1.2% | -9.5%[11.4 µM]
COc1ccccc1NC(=O)c1ccc(-c2ccccc2[N+](=O)[O-])o1 | 114.8* | 0.5% | 59.7* | -17.0% | 7.0% | ?
CCOC(=O)C1CCN(c2ncnc3c2cnn3-c2ccc(OC)cc2)CC1 | -10.9 | 1.4% | -1.1 | 4.0% | -2.5% | 93.8%
CN(C)CC(CCC(CN(C)C)C(=O)c1ccccc1)C(=O)c1ccccc1 (centres undefined) | -22.9 | 1.4% | -7.5 | 1.3% | -3.1% | 15.7%
CCCCCCCCSC1=CC(=O)C(OC)=C(OC)C1=O | · | · | · | 7.94µM* | · | ·
NS(=O)(=O)c1cccc(NC(=O)CSc2nc3ccccc3c(=O)n2CCCN2CCOCC2)c1 | 1.2 | -7.2% | 6.9 | 21.1% | 2.1% | 31.6µM*
Cc1c(C(=O)NCCN2CCCC(O)C2)oc2c(F)cccc12 (centres undefined) | 10.0 | -0.6% | -4.0 | 1.2% | -4.0% | -7.9%
O=C(CSc1ncccn1)NC(=O)Nc1ccc2c(c1)OCCO2 | 46.0* | 3.7% | 34.6* | -8.5% | -0.5% | -26.5%
SMILES | Shiga toxin inh | AmpC detergent | CHX counter | AMA1-RON2 inh | SARS PLP yeast | AmpC no deterg
O=C(COC(=O)C1CC1)Nc1nc(-c2ccc(F)c(F)c2)cs1 | · | ? | · | -3.6% | -2.1% | -22.9%
CCC(=O)N1CCCC(C(=O)Nc2nc3ccccc3n2C)CC1 (centres undefined) | · | · | · | 39.6% | · | ·
Cn1c(=O)c2c(nc(SCC(=O)NCC3CCCO3)n2C)n(C)c1=O (centres undefined) | -6.0 | -0.2% | -0.7 | -0.9% | 0.3% | -7.7%
Cc1cc(C)n(-c2ccc(C(=O)Oc3ccc4c(c3)OCO4)cc2)n1 | 32.5* | 0.3% | 17.6* | 17.3% | -9.4% | -7.7%
Fc1ccc(-c2csc(N3CCC(c4ccccc4)C3)n2)cc1 (centres undefined) | 93.7* | -7.3% | 76.4* | 43.2% | 0.8% | -35.9%
O=C(Nc1ccc(N2CCCC2)cc1)c1ccc(Br)cc1 | 18.8 | ? | 11.6* | -13.2% | 5.3% | -23.7%
CC(=O)Nc1ccc(NC(=O)CN2C(=O)NC3(CCCCCCC3)C2=O)cc1 | · | · | · | 17.1% | -16.3% | -24.8%
Cc1ccnc(NC(=S)NC(=O)c2cncc(Br)c2)c1 | 5.9 | -2.0% | 25.4* | -3.1% | -6.5% | -20.7%
CCN1CCN(C(=O)c2ccc(C(F)(F)F)cc2)CC1 | -5.8 | -2.6% | 3.1 | 20.1% | 0.5% | 0.1%[2.29 µM]
Cc1ccc(NC(=O)c2ccccc2NC(=O)CCC(=O)O)cc1 | 19.5* | 1.8% | 44.9* | 6.5% | 15.9% | -42.2%
O=C(N/N=C/c1c(O)n(Cc2ccco2)c(=O)[nH]c1=O)c1ccccc1O | 72.7* | 1.7% | 21.7* | -23.2% | ? | -28.0%
CC(C)COc1cccc(C(=O)NC2(C)CCS(=O)(=O)C2)c1 (centres undefined) | 8.2 | 5.5% | 1.3 | 14.0% | -8.7% | -2.1%
CC(NC=C1C(=O)OC(C)(C)OC1=O)C(=O)O (centres undefined) | -8.7 | -6.6% | -4.8 | 85.8% | -4.9% | -5.3%
C/C(=N\NC(=O)c1ccccc1F)c1ccc(C#N)cc1 | 128.6* | -6.9% | 37.5* | -1.4% | -1.8% | -13.1%
O=C(COC(=O)c1ccco1)Nc1ccc2c(c1)OCCO2 | 79.3* | ? | 56.2* | -0.6% | -2.8% | -23.4%
COc1ccc(CNC(=O)c2cccnc2)cc1 | -4.2 | 4.9% | 9.0 | -11.9% | 24.2% | -14.2%
C/C(=N\NC(=S)Nc1ccccc1)C1Cc2ccccc2C(=O)O1 (centres undefined) | 82.1* | -6.3% | 51.1* | 43.8% | 1.0% | -18.2%
CC1CN(C(=O)Nc2ccc(Br)cc2Cl)CC(C)O1 (centres undefined) | -0.6 | -0.4% | 0.8 | -9.2% | -0.2% | -15.7%[2.29 µM]
Cc1sc(NC(=O)C2CCCCC2)c(C#N)c1-c1ccccc1 | 142.0* | -3.6% | 57.2* | 2.6% | -3.9% | -46.9%
O=C1c2ccccc2NC(c2cccc([N+](=O)[O-])c2)N1O (centres undefined) | -5.1 | -9.0% | -1.7 | 57.6% | 9.1% | -27.1%
CN(C)c1ccc(/C=C/C(=O)c2c(O)c3ccccc3oc2=O)cc1 | 19.8 | -0.7% | 8.6 | -15.9% | 1.3% | -35.3%
COc1ccc(-n2nc([N+](=O)[O-])c(=NCc3cccnc3)n2O)cc1 | 25.9 | -2.0% | 65.3* | 4.5% | -6.5% | -15.8%
CC(=O)Nc1ccc(SCC(=O)c2cc(C)n(-c3ccccc3F)c2C)cc1 | 125.4* | 0.1% | 73.9* | -22.6% | -10.6% | 33.4%
COc1ccc(C(=O)Cc2nnc(C)s2)cc1 | 105.4* | -1.7% | 48.4* | 7.1% | 17.3% | -3.7%
